# Screening results (PubChem BioAssay)
# Lassa entry inh = blocks Lassa virus binding to or entry into cells | Potency, µM (series often up to 37.9 µM), for the others: at the top dose activity change, negative = inhibition, most hits filed as inhibitors | 300,000 tested, 1.2% active | Lassa virus pseudotype entry inhibition, cell reporter; calls by dose curve; tested in HEK293 cells; note: potency is the fitted concentration of half-maximal effect; nearly all actives have a fitted effect of over 50% in size
# FBPA Giardia inh = blocks Giardia fructose-bisphosphate aldolase activity; 290,000 tested, 0.71% active; AID 2451; A8B2U2; purified Giardia FBPA; Potency, µM (series often up to 59.6 µM), for the others: at the highest dose activity, negative = inhibition, hits mostly inhibitors; note: potency is the fitted concentration of half-maximal effect; nearly all actives have a fitted effect of over 55% in size
# Target sequence (A8B2U2 whole entry, looked up): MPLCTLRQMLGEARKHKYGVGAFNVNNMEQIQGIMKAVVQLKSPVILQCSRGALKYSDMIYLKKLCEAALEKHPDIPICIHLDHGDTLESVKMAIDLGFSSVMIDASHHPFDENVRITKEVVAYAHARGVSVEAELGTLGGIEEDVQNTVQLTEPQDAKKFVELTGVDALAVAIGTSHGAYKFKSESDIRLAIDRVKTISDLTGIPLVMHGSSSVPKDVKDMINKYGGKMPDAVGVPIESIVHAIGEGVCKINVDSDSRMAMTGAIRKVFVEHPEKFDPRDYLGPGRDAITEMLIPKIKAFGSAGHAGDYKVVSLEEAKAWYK
#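 40 nM FBPA preincubated 10 min at RT with compound (up to 57.5 uM final), then substrate plus GAPDH/TPI/NAD/arsenate coupling and diaphorase/resazurin added. Fluorescence read after 20 min at RT, 525/598 nm.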
# MARV entry inh = inhibitors of Marburg virus binding or cell entry; 300,000 tested, 1.8% active; Marburg virus pseudotyped entry inhibition, cell reporter; AID 540276; Potency, µM (titrated, usually from 37.8 µM), for inactives: at the highest dose activity change, negative = inhibition, usual class: inhibitors; calls by dose curve; tested in HEK293 cells; note: potency is the fitted concentration of half-maximal effect
# HCMV inh = inhibitors of human cytomegalovirus | 410,000 tested, 4.5% active | HFF cells, HCMV-luciferase reporter, 72 h; hits give low values | activity change, negative = inhibition, % at 57.5 µM; in the data active = activity change below about -60%; inconclusive = no clear call, values can overlap the other calls; inactive = above about -39%
#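 After 16 h attachment at 37C, HFF cells received test compound and HCMV-luciferase (1 PFU/cell); reporter luminescence read 72 h later, data normalized against buffer-only and known inhibitor Salinomycin.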
# FMDV antiviral = antivirals against foot and mouth disease virus; FMDV antiviral cell-based qHTS; 410,000 tested, 1.2% active; AID 1159524; Potency, µM (titrated, usually from 57.9 µM), for the others: at the highest dose activity change, negative = inhibition, actives largely listed as inhibitors; calls by dose curve; tested in HEK293T cells; note: read-out not given here; potency is the fitted concentration of half-maximal effect; nearly all actives have a fitted effect of over 45% in size
# HCV inh = HCV inhibition. Huh7.5.1 HCVcc-Cre infection, luciferase reporter, 44 h. Potency, µM (doses to about 41.8 µM), for inactives: at the highest dose activity change, negative = inhibition, usual class: inhibitors. 340,000 tested, 3.4% active; note: potency is the fitted concentration of half-maximal effect
#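 A cell-based infection assay in which seeded cells (1,000 per well) receive test compound after 4 h, are inoculated with HCVcc-Cre at approximately 0.5 moi, and are incubated 44 h before luminescence detection.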
# The depositor's hits bear a star; ? = inconclusive; / = no result shown; ! = a repeat was not active; [ ] = dose if it differs, or a comment. Only some compounds are listed: those with a hit (about 8.3% of all), similar ones and a draw of the others. Unless noted, calls come from the whole dose curve; as a rule, active = well fitted curve in the direction sought with a large enough effect; inconclusive = small, poorly fitted or top-dose-only effect, or another doubt; inactive = no such curve, though single readings can be large; an effect the other way counts as inactive or inconclusive. % is set by controls: 0 for no effect and ±100 for the full control effect.
SMILES,Lassa entry inh,FBPA Giardia inh,MARV entry inh,HCMV inh,FMDV antiviral,HCV inh
CC(NC(=O)c1cc(F)ccc1F)c1nnc2n1CCN(Cc1ccco1)CC2 (centres undefined),/,/,/,/,-2.0%,/
COc1cccc([C@@H]2Oc3ccc(OC)cc3C(=O)[C@H]2OC(=O)NS(=O)(=O)c2ccc(C)cc2)c1,/,5.7%,/,/,/,/
COC(=O)c1ccccc1NN=Nc1ccccc1[N+](=O)[O-],/,/,/,-101.0*,13.1%,/
O=C(NCC1CC1)c1ccc2sc([C@H]3C[C@H](O)[C@@H](CO)O3)nc2c1,/,/,/,-102.0*,-1.5%,/
CCNC(=O)O/N=C(\C)c1sc(-c2ccccc2)nc1C,-15.3%,-6.4%,?,62.7,-7.9%,11.2µM*
Cc1nn(C)c(C)c1CNC(=O)c1nn2c(c1Cl)NC(c1cccs1)CC2C(F)(F)F (centres undefined),-22.4%,3.3%,?,-85.6*,/,?
C#CCCCO/N=C1/C[C@@H](O)[C@@H](O)[C@@H]2[C@@H]3C(=O)N(Cc4ccc5c(c4)OCO5)C(=O)[C@H]3CC[C@H]12,/,1.2%[12.9 µM],?,/,/,/
C[C@H](N)C(=O)NC[C@H]1O[C@@H](n2cnc3c(N)ncnc32)[C@H](O)[C@@H]1O,/,/,/,-74.6*,-22.2%,-0.1%
CC(c1ccccc1C(O)c1ccccc1)N(C)C (centres undefined),0.0%,-3.6%,-29.9%,-24.1,/,9.9%
COCCn1c(=O)[nH]c(=O)c2cc(C(=O)c3cc(Cl)ccc3O)cnc21,?,11.8%,-25.7%[46.1 µM],/,-9.3%,1.78µM*
CC(C)CC(C(=O)NC1CCCCC1)N(Cc1cccs1)C(=O)c1snc(C(N)=O)c1N (centres undefined),/,-11.2%,/,?,-33.9%,12.6µM*
COC(=O)/C(Cc1cc(Br)c(OC)c(Br)c1O)=N/O,/,-1.3%,-16.0%[14.2 µM],/,/,/
Clc1ccc(C(Cn2ccnc2)OCc2c(Cl)cccc2Cl)c(Cl)c1 (centres undefined),/,/,/,-64.4*,?,-17.1%
CCCOc1ccc(C2C(=O)N(C3CCCCCC3)CC(=O)N2CCCOCC)cc1OC (centres undefined),-16.2%[46.1 µM],/,/,-30.9,-25.9%,/
Cc1cccc(C)c1NC(=O)CCCSc1nnc(-c2ccc(Cl)cc2)n1-c1ccccc1,?,9.5%,?,-79.5*,14.1µM*,?
COc1ccccc1Nc1ncnc2scc(-c3ccc(F)cc3)c12,5.3%[46.1 µM],/,/,-82.5*,?,/
Cc1cc(N[C@@H](CC(C)C)C(=O)O)nc(Cc2ccccc2)n1,/,/,22.2%,/,/,/
CC(C)(C)c1csc(NNC(=O)c2ccc(Br)cc2)n1,?,-12.0%,?,-97.3*,-3.5%,?
COc1cccc(C=NNC(=O)c2ccncc2)c1O,?,/,?,6.0,21.4%,?
COc1ccc(CNC(=O)C2CCCN(S(=O)(=O)N(C)c3ccc(F)cc3)C2)cc1OC (centres undefined),-8.9%[46.1 µM],/,/,?,12.6µM*,/
O=C(CCc1c[nH]c2ccccc12)N1CCCCCCC1,0.0%[46.1 µM],/,17.9%[46.1 µM],-28.4,18.2%,13.2%
C=C(CCN1C=C(C(=O)OCC)C(c2ccccc2)NC1=O)c1ccc(Cl)cc1 (centres undefined),/,/,14.3%[14.2 µM],/,/,/
Cc1c(C(=O)Nc2cccnc2)oc2ccc(Br)cc12,?,3.9%,5.01µM*,51.1,61.9%,?
CCOc1ccccc1N1CCN(CC(=O)Nc2ccnn2C2CCCC2)CC1,/,/,/,-13.5,?,12.6µM*
CC(=O)N1CCCc2cc(S(=O)(=O)N3CCCC(C(=O)NCc4ccc(C)cc4)C3)ccc21 (centres undefined),?,3.6%,/,-72.4*!,?,?
SMILES,Lassa entry inh,FBPA Giardia inh,MARV entry inh,HCMV inh,FMDV antiviral,HCV inh
O=C(C(Cl)Cl)N1c2ccccc2OCC1c1ccccc1 (centres undefined),-0.9%,-9.9%,-21.3%,-61.5*,?,12.6µM*
CCOCCc1nnc(NC(=O)C(=O)c2cc(C)n(-c3ccc(C)cc3C)c2C)s1,-16.9%[46.1 µM],/,?,-10.9,-7.2%,/
[2H]c1c([2H])c([2H])c(C(=O)c2sc(N3CCCCCC3)nc2-c2ccccc2)c([2H])c1[2H],-11.3%,-1.7%,?,-11.8,?,22.4µM*
C(=C\c1ccccc1)/CN1CCN(C(CCc2ccccc2)c2nnnn2C2CCCCC2)CC1 (centres undefined),/,/,/,-40.0,-0.3%,/
COc1ccc(CC(=O)Nc2nc(C)cs2)cc1OC,-1.1%,9.1%,?,-69.9*,-3.9%,?
O=[N+]([O-])c1ccc(-c2csc(N3CCCCCC3)n2)cc1,?,0.9%,-6.1%,-23.9,13.0%,-22.4%
O=C(O)c1cnn2c1NC(c1cccs1)CC2C(F)(F)F (centres undefined),21.8%,17.1%,6.0%[46.1 µM],-10.1,-18.8%,5.6%
C=CCOC(=O)C1=C(C)NC(SCC)=C(C#N)C1c1ccc(Cl)cc1 (centres undefined),-7.1%,-7.0%,?,-29.8,?,10µM*
CCOC(=O)c1cc(CC)sc1/N=C/c1c(O)ccc2ccccc12,?,-27.4%,-9.8%,-70.3*,-14.7%,-26.9%
Fc1ccc(Nc2nc(-c3ccoc3)nc3ccccc23)cc1,/,-7.2%,/,/,-21.2%,/
COc1ccc(O)c(C(=O)c2cnc3c(c2)c(=O)[nH]c(=O)n3C)c1,16.9%,0.0%,-0.4%,14.7,1.8%,?
COc1ccccc1C(=O)Nc1nc(-c2ccc(Br)cc2)ns1,-1.2%[46.1 µM],/,-5.4%[46.1 µM],-23.1,-7.8%,/
Cc1ccc(-n2c(Cc3ccccc3)nnc2SCc2nc(-c3cccs3)no2)cc1C,-29.1%[46.1 µM],/,?,-5.8,-23.0%,/
COc1ccccc1CNC(=O)c1cnc2ccccn2c1=O,/,1.4%,/,41.3,-12.1%,7.4%
CN(C(=O)Cc1ccccc1OC(=O)c1ccccc1)c1ccccc1I,/,16.9%,/,/,/,/
Cc1ccc(C(O)(c2ccccc2)c2ccccc2C(C)N(C)C)c(C)c1 (centres undefined),8.2µM*,5.0%,5.8µM*,?,/,?
NC(=O)C1(N2CCCCC2)CCN(Cc2nc(-c3cccs3)no2)CC1,/,1.1%,/,-31.4,35.5µM*,-13.2%
O=C(CCc1nc2ccccc2s1)N1CCOc2ccc(CN3CCc4sccc4C3)cc2C1,/,/,/,/,2.2%,/
O=c1[nH]c2ccccc2n1C1CCN(C(c2cccc3ccccc23)c2nnnn2Cc2ccccc2)CC1 (centres undefined),/,/,/,-74.6*,-28.8%,/
CCOC(=O)[C@]12Cc3cc(OC)ccc3[C@H]1N(C(C)C)C(=O)c1cc(OC)ccc12,/,/,/,-100.0*,15.8µM*,/
